# PI5P4Ka inh = blocks human PI5P4K alpha kinase activity; P48426; PI5P4Kalpha enzyme, ADP-Glo luminescence, 60 min; hits give low values; max response, %; actives 1.2% (n = 330,000); AID 652105; active means max response of -50% or lower; inconclusive means between -30% and -50%; inactive means -30% or higher; further: value at the top dose of about 77 µM; on the % scale 0 is the no-effect control and ±100 the full control effect
#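 Compounds were pin-transferred onto PI5P4Kalpha and substrate in HEPES pH 7.4 buffer with EGTA, CHAPS and 5% DMSO. ATP (5 microM final) started the reaction, which ran 60 minutes at room temperature before ADP-Glo detection.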
# BAZ2B inh = blocks human BAZ2B | AlphaScreen BAZ2B-H3K14Ac peptide displacement | AID 504333 | actives 4.4% (n = 360,000) | Q9UIF8 | Potency, µM (doses to about 114 µM), for inactives: at the highest dose activity change, negative = inhibition, most hits filed as inhibitors; further: potency means the concentration at half of the fitted maximal effect; on the % scale 0 is the no-effect control and ±100 the full control effect; nearly all actives have a fitted effect of over 60% in size
#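 AlphaScreen displacement of biotin-H3(5-23)K14Ac peptide (50 nM final) from BAZ2B (50 nM final) in PBS pH 7.4, 0.01% Tween-20; complex preformed 30 min RT, then compounds (top 110 uM) 30 min RT, beads 20 min dark.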
# HP1b binding inh = blocks HP1-beta chromodomain binding to methylated histone tails. AlphaScreen HP1-beta / biotin-H3K9me3 peptide binding. Potency, µM (titrated, usually from 114 µM), for inactives: top-dose activity change, negative = inhibition, most hits filed as inhibitors. actives 0.56% (n = 390,000). AID 540317; further: potency means the concentration at half of the fitted maximal effect; nearly all actives have a fitted effect of over 70% in size
#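 AlphaScreen: HP1-beta (50 nM) preformed 30 min with biotin-H3(1-18)K9me3 peptide (50 nM) in PBS pH 7.4, 0.01% Tween-20. Compound added for 30 min at RT, then streptavidin donor/nickel chelate acceptor beads (10 ug/mL) for 30 min.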
# L3MBTL1 inh = blocks human L3MBTL1; AID 485360; actives 0.66% (n = 230,000); Potency, µM (titrated, usually from 57.1 µM), for inactives: top-dose activity, negative = inhibition, most hits filed as inhibitors; AlphaScreen L3MBTL1–H3K9me1 peptide binding; Q9Y468; further: potency means the concentration at half of the fitted maximal effect; on the % scale 0 is the no-effect control and ±100 the full control effect; nearly all actives have a fitted effect of over 60% in size
# Target sequence (Q9Y468 whole entry, looked up): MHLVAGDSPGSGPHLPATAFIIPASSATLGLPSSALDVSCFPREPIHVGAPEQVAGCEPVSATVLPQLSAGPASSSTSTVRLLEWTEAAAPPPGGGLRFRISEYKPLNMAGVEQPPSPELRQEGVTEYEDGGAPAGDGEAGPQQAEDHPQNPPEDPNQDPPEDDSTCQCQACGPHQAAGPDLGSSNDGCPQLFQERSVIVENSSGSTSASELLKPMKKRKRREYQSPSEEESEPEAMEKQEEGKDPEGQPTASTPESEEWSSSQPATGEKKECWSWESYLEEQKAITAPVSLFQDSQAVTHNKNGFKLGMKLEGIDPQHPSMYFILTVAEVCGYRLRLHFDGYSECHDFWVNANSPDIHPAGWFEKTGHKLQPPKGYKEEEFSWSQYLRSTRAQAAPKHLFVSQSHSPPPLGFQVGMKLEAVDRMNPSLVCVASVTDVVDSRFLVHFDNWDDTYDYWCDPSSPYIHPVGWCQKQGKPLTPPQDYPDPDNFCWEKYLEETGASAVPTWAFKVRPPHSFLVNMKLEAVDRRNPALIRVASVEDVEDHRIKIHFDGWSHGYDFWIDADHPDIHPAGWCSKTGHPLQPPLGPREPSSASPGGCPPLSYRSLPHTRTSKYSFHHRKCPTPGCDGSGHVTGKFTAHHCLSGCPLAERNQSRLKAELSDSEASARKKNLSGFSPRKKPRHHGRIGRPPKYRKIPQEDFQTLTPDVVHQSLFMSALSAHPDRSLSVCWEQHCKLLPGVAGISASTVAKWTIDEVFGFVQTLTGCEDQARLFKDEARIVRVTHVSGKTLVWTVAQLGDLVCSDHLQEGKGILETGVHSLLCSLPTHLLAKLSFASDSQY
#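 L3MBTL1 (50 nM) pre-complexed 30 min with biotinylated H3(1-15)K9me1 peptide (75 nM), then compounds added for 30 min at room temperature; AlphaScreen streptavidin donor/nickel chelate acceptor beads (10 ug/mL final) read after 30 min dark incubation.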
# JMJD2A Tudor = JMJD2A Tudor domain (human) inhibition; actives 4.4% (n = 390,000); O75164; AlphaScreen JMJD2A-Tudor / H3K4me3 peptide binding; Potency, µM (titrated, usually from 114 µM), for inactives: at the top dose activity change, negative = inhibition, usual class: inhibitors; further: potency means the concentration at half of the fitted maximal effect; on the % scale 0 is the no-effect control and ±100 the full control effect; nearly all actives have a fitted effect of over 50% in size
# JMJD2E inh = inhibitors of human JMJD2E histone demethylase | JMJD2E catalytic domain, FDH-coupled NADH fluorescence (FDH is formaldehyde dehydrogenase) | Potency, µM (highest dose often 57.1 µM), without a hit: top-dose activity change, negative = inhibition, usual class: inhibitors | actives 1.6% (n = 230,000) | B2RXH2; active means well fitted inhibition curve with a large enough effect, not every such curve was filed as active; inconclusive means small, poorly fitted or top-dose-only effect, or another doubt; inactive means no such curve, though single readings can be large or run the other way;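 further: potency means the concentration at half of the fitted maximal effect; 0% = wells with enzyme and -100% = buffer wells without enzyme; nearly all actives have a fitted effect of over 50% in size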
# * marks the source's active call; other numbers are inactive results; ? = inconclusive; . = not tested or not shown; [ ] = another dose, or the depositor's remark. Sampled rows, rich in hits. Any-hit rate of the full collection: about 5.7%. Unless noted, the call rests on the fitted dose curve; in most records, active means well fitted inhibition curve with a large enough effect; inconclusive means small, poorly fitted or top-dose-only effect; inactive means no such curve, though single readings can be large or run the other way.
SMILES,PI5P4Ka inh,BAZ2B inh,HP1b binding inh,L3MBTL1 inh,JMJD2A Tudor,JMJD2E inh
CCn1c(/C=C\c2ccccc2C)nc2ccccc2c1=O,9,10%,96%,14%,54%,-8%
Cc1nc2ccccc2c(=O)n1/N=C/c1c(O)ccc2ccccc12,-3,25µM*,-18%,22µM*,-30%,-14%
Cc1ccc(CNC(=O)Cn2cc(S(=O)(=O)Cc3ccccc3F)c3ccccc32)cc1,.,-18%,24%,.,-7%,.
COc1ccc(C(=O)N(Cc2cccs2)Cc2cccs2)c(O)c1,.,.,.,.,-28%,.
O=C(c1ccccc1)c1coc2c1C(=O)c1ccccc1C2=O,5,32µM*,?,-16%,-19%,0%
O=Nc1c(-c2c(O)[nH]c3cc(Br)ccc23)[nH]c2ccccc12,-75*,4µM*,4µM*,.,3.2µM*,0%
CCOC(=O)c1cnn(-c2ccc(C(F)(F)F)cn2)c1N,.,-5%,30%,.,-5%,5%
O=S(=O)(NCC(c1cccs1)S(=O)(=O)c1ccccc1)c1ccc(F)cc1 (configuration not stated),.,4%,43%,.,-5%,.
COc1ccc(C(CCN2CCCC(C)C2)c2c(OC)cc(OC)c3c(C)cc(=O)oc23)cc1 (configuration not stated),0,-2%,10%,.,-28%,?
CSc1ncccc1C(=O)Nc1ccc2c(c1)OCCO2,-5,.,27%,2%,-11%,.
CCN(CC)C(=O)c1cccc2nc3ccccc3nc12,-11,-2%,-7%,1%,79µM*,5%
C=CCn1c(-c2csc(-c3ccccc3)n2)n[nH]c1=S,-20,1%,34%,.,-18%,-7%
O=Cc1ccc(-n2cccn2)cc1,0,-19%,33%,9%,-16%,14µM*
O=C(NCCCn1ccnc1)C(=O)NCC1OCCCN1S(=O)(=O)c1ccccc1 (configuration not stated),-7,14µM*,12%,?,-9%,-12%
COc1ccc(N2CCC(CNC(=S)Nc3cccc(OC)c3)C2)cc1 (configuration not stated),.,16µM*,.,-27%,.,-2%
Cc1ccc(NC(=O)CN2C(=O)c3ccccc3Sc3ccc(C(=O)N4CCOCC4)cc32)cc1C,.,-8%,-4%,.,-18%,.
CCCCOc1ccc(S(=O)(=O)NC(=O)C2(C)CCN2C(=O)c2c(C)noc2C)cc1 (configuration not stated),0,.,.,.,.,.
CC1=C/C(=N\OS(=O)(=O)c2ccccc2)C(C(C)C)=CC1=O,4,35µM*,?,-10%,?,4µM*
Cc1[nH]c2ccccc2c1/C=N/NC(N)=S,2,-34%,1%,-17%,-25%,-6%
COc1ccccc1-n1c(-c2ccccc2)n[nH]c1=S,-20,-24%,12%,-2%,2.8µM*,?
COc1ccc(NC(=O)CSCc2cc(=O)c3cc(Cl)ccc3[nH]2)cc1,.,7%,20%[57 µM],.,-10%,.
CCOC(=O)C1=C(C)N(CCCC(=O)O)C(=O)NC1c1cccc(OC)c1 (configuration not stated),?,.,42%,.,3%,.
O=C1Nc2cc(C(=O)NCCN3CCCCCC3)ccc2S/C1=C\c1ccccc1,-11,?,-13%,.,?,.
CCOC(=O)C1CCCN(C(=O)c2ccccc2Oc2ccccc2)C1 (configuration not stated),-2,17%,20%,1%,-3%,4%
Cc1cccc(-n2c(C)cc(/C=C3\C(=N)N4N=C(CC(C)C)SC4=NC3=O)c2C)c1,-5,4%,27%,11%,-2%,?
SMILES,PI5P4Ka inh,BAZ2B inh,HP1b binding inh,L3MBTL1 inh,JMJD2A Tudor,JMJD2E inh
CCOC(=O)N1CCN(CCc2ccccc2)CC1,-2,0%,29%,-3%,-11%,.
Cc1cccc(-n2c(-c3ccc(Br)o3)n[nH]c2=S)c1,-5,.,22%,.,79µM*,.
O=C1CSC(=NC2CCCCC2)N1,-3,1%,48%,.,-2%,4%
O=C(Cn1nnc(-c2ccccc2)n1)N/N=C/c1cc([N+](=O)[O-])ccc1O,0,?,22%,?,?,-3%
CCCc1cc(C(=O)Cc2ccc(F)cc2)c(O)cc1O,19,9%,88%,-16%,-21%[11.4 µM],-19%
CC(C)c1ccc(C2Sc3ccccc3NC3=C2C(=O)c2ccccc23)cc1 (configuration not stated),.,8.9µM*,?,.,11µM*,.
S=c1[nH]nc(-c2n[nH]c3c2CCC3)n1/N=C/C=C/c1ccco1,-52*,?,-12%,28µM*,5µM*,28µM*
c1ccc(C(CN2CCOCC2)c2ccccc2)cc1,.,?,?,2%,4µM*,-8%
Cc1cc(C)cc(-n2c(C)cc(/C=N/NC(=O)CSc3ncccn3)c2C)c1,2,?,?,-12%,79µM*,-26%
Brc1ccc(-c2nc3ncccn3c2Nc2ccc3c(c2)OCCO3)o1,-6,50µM*,-5%,.,?,0%
O=C(c1cc(-c2cccc(Cl)c2)on1)N1CCCCCC1,-11,26%,65%,.,40%,.
COc1ccc(/C=C(/NC(=O)c2ccccc2)C(=O)NC2CCS(=O)(=O)C2)cc1 (configuration not stated),-15,7%,-10%,1%,14µM*,-4%
Oc1cccc(/C=N/c2c(-c3ccco3)nc3ccccn23)c1,.,56µM*,?,?,?,?
Cc1ccc(C(=O)/C=C/c2ccc3c(c2)OCCO3)c(O)c1,31,?,?,-8%,32µM*,-3%
CC(=O)N/N=C/c1c(C)[nH]n(-c2ccccc2)c1=O,-3,79µM*,24%,.,50µM*,?
COc1ccccc1N1CCN(CCCCCCOc2ccc(F)cc2)CC1,0,-37%,1%,-4%,-34%,-4%
O=C(NC1CCCCC1)c1c2c(nc3ccccc13)CCC2,?,50µM*,25%,-12%,-24%,-13%
Oc1c(CN2CCN(c3ccccc3)CC2)cc(Br)c2cccnc12,-2,?,40%,.,-36%,?
S=C(NCCCc1cnc[nH]1)NCCCN(Cc1ccccc1)c1ccc(Br)cn1,.,.,.,.,56µM*,.
C#CCOCCOCCOCCNc1nc(N2CCN(C(=O)CCCCCCCCCCNC(=O)[C@@H](CCC(=O)O)n3cc(CCCCCN)nn3)CC2)nc(N2CCN(C(=O)CCCCCCCCCCNC(=O)[C@H]([C@@H](C)CC)n3cc(CCCCCN)nn3)CC2)n1,?,56µM*,0%,-11%,?,.

# From PubChem BioAssay
